Compounds with a hit are over-represented: about 6.2% of the library has one in this group of screens.
ATXN viability: viability counter-screen for ATXN expression inhibitors. 400,000 compounds, 0.49% hits. Potency, µM (highest dose often 56.7 µM), most hits filed as cytotoxic. AID 651635. S2 cells (HEK-293 line with an ATXN2-luciferase reporter) viability, CellTiter-Fluor protease fluorescence, 24 h; note: nearly all actives have a fitted effect of over 40% in size
HT1080 IDH1KD tx: HT-1080 IDH1 knockdown cell toxicity (counter line); HT-1080 IDH1 knockdown viability, ATP luminescence, 48 h; 360,000 compounds, 2% hits; Potency, µM (top dose mostly 46.1 µM), for inactives: at the top dose activity, negative = toxicity, most hits filed as cytotoxic;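 note: 0% = DMSO wells and -100% = cell-free medium wells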
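In this qHTS, HT-1080 cells depleted of IDH1 are exposed for 48 h at 37 °C to compound titrations. Toxicity is scored from CellTiter-Glo luminescence, with DMSO as full viability and medium alone as none.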
HT1080-NT tox: kills 2HG-producing HT-1080-NT fibrosarcoma cells. HT-1080-NT fibrosarcoma viability, CellTiter-Glo ATP luminescence, 48 h. Potency, µM (titrated, usually from 46.1 µM), without a hit: at the highest dose activity, negative = less viability, hits mostly cytotoxic. 360,000 compounds, 1.6% hits. AID 686970;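 note: NT is the 2HG producing partner of a matched IDH1 knockdown line; 0% = DMSO-treated cells and -100% = media-only wells without cells; nearly all actives have a fitted effect of over 55% in size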
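750 cells/well, RPMI + 5% FBS; 2 h settle, compound pin-transfer, 48 h at 37 degrees C. CellTiter-Glo 10 min RT, luminescence. Normalized to DMSO and media-only wells.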
KB-3-1 tox: KB-3-1 parental cell cytotoxicity; KB-3-1 viability, CellTiter-Glo ATP luminescence, 72 h; 400,000 compounds, 1.4% hits; Potency, µM (highest dose often 46.1 µM), hits mostly cytotoxic; AID 1347075; note: % is set by controls: 0 for no effect and ±100 for the full control effect; nearly all actives have a fitted effect of over 60% in size
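Using CellTiter-Glo luminescence, growth of non-resistant KB-3-1 adenocarcinoma cells is assessed 72 h after pin-tool compound addition at 37 °C. Normalized responses across the concentration series yield fitted curves.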
ATXN2 expr inh: inhibitors of ATXN2 expression; HEK-293 ATXN2-luciferase reporter, luminescence, 24 h; Potency, µM (doses to about 57 µM), without a hit: at the top dose activity change, negative = inhibition, hits mostly inhibitors; 360,000 compounds, 0.72% hits; AID 1745845; note: % is set by controls: 0 for no effect and ±100 for the full control effect; nearly all actives have a fitted effect of over 55% in size
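qHTS (up to 57 uM final) was run with 24 h compound exposure of reporter cells at 37 °C. Each well was multiplexed: SteadyGlo luminescence measured ATXN2-luciferase expression after a fluorogenic Gly-Phe-AFC viability readout (25 uM final).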
KB-V1 MDR tox: KB-V1 MDR subline cytotoxicity; KB-V1 MDR cells viability, CellTiter-Glo, 72 h; Potency, µM (doses to about 46.1 µM), actives largely listed as cytotoxic; 400,000 compounds, 3.4% hits; AID 1347076; note: % is set by controls: 0 for no effect and ±100 for the full control effect; nearly all actives have a fitted effect of over 60% in size
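KB-V1 MDR subline cells in DMEM (phenol-red free, 10% FBS) exposed to compounds in qHTS concentration series for 72 h at 37 degrees C. Viability read by CellTiter-Glo luminescence; concentration-effect curves fitted after normalization and correction.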
Starred values were filed as active, the others as inactive. Calls come from the whole dose curve; as a rule, active = well fitted curve in the direction sought with a large enough effect; inconclusive = small, poorly fitted or top-dose-only effect, or another doubt; inactive = no such curve, though single readings can be large; an effect the other way counts as inactive or inconclusive. Potency is the fitted concentration of half-maximal effect.

What do the screens show for `O=C(NC(c1ccc(Cl)cc1)c1cccnc1)C1CCN(CCOc2ccc(Cl)cc2Cl)CC1` (centres undefined)?
HT1080 IDH1KD tx: 18µM*; HT1080-NT tox: 18µM*; KB-3-1 tox: inactive; ATXN2 expr inh: inconclusive; KB-V1 MDR tox: inactive

Results for CC(C)Cc1nc2oc3c(=O)[nH]cnc3c2c2c1CCCC2 ?
ATXN viability: inconclusive; HT1080 IDH1KD tx: -9%; HT1080-NT tox: 7%; KB-3-1 tox: inactive; ATXN2 expr inh: -3%; KB-V1 MDR tox: 18µM*

What do the screens show for `Nc1nn(-c2ccccc2)c(N)c1N=Nc1ccccc1`?
ATXN viability: inactive; HT1080 IDH1KD tx: 16µM*; HT1080-NT tox: inconclusive; KB-3-1 tox: inconclusive; ATXN2 expr inh: 75%; KB-V1 MDR tox: 5.8µM*

What do the screens show for `Nc1nc(Nc2cccc(Cl)c2)nc(NCc2ccco2)c1[N+](=O)[O-]`?
ATXN viability: inconclusive; HT1080 IDH1KD tx: 16µM*; HT1080-NT tox: inconclusive; KB-3-1 tox: 16µM*; ATXN2 expr inh: inconclusive; KB-V1 MDR tox: inconclusive

Results for O=C(Nc1ccc(F)cc1F)c1ccc2c(O)c(S(=O)(=O)c3ccc(Cl)cc3)c(=O)[nH]c2c1 ?
ATXN viability: inactive; KB-3-1 tox: inactive; ATXN2 expr inh: -4%; KB-V1 MDR tox: inactive

What do the screens show for `O=C1C(=Cc2cccc(O)c2O)SC(=S)N1CCCN1CCOCC1`?
ATXN viability: inconclusive; HT1080 IDH1KD tx: -5%; HT1080-NT tox: -3%; KB-3-1 tox: inactive; KB-V1 MDR tox: inactive

What do the screens show for `COc1ccc(C2c3ccc(O)cc3Oc3ncn4nc(-c5cccnc5)nc4c32)cc1OC` (centres undefined)?
ATXN viability: inconclusive; HT1080 IDH1KD tx: 15µM*; HT1080-NT tox: 16µM*; KB-3-1 tox: inconclusive; ATXN2 expr inh: 23%; KB-V1 MDR tox: inactive

How did C[C@H](NC(=O)c1[nH]cnc1C(=O)N[C@H](C)c1ccccc1)c1ccccc1 do in these assays?
ATXN viability: inactive; HT1080 IDH1KD tx: 3%; HT1080-NT tox: -2%; KB-3-1 tox: inactive; ATXN2 expr inh: 2%; KB-V1 MDR tox: inactive

What do the screens show for `COC(=O)c1scc(C#N)c1N/N=C(\C#N)S(=O)(=O)c1ccc(Cl)cc1`?
ATXN viability: inconclusive; HT1080 IDH1KD tx: inconclusive; HT1080-NT tox: inconclusive; KB-3-1 tox: inconclusive; ATXN2 expr inh: inconclusive; KB-V1 MDR tox: 8.2µM*

What do the screens show for `COc1ccc(OC)c2cc3ccccc3cc12`?
HT1080 IDH1KD tx: inconclusive; HT1080-NT tox: -2%; KB-3-1 tox: inactive; ATXN2 expr inh: 18µM*; KB-V1 MDR tox: inactive

Results for COC(=O)N/N=C/c1cn(Cc2c(Cl)cccc2Cl)c2ccccc12 ?
ATXN viability: inactive; HT1080 IDH1KD tx: -7%; HT1080-NT tox: -2%; KB-3-1 tox: inactive; ATXN2 expr inh: -9%; KB-V1 MDR tox: 16µM*

Results for CC1CC/C(=C\c2ccc3c(c2)OCO3)C(=O)/C1=C/c1ccc2c(c1)OCO2 (centres undefined) ?
ATXN viability: inactive; HT1080 IDH1KD tx: inconclusive; HT1080-NT tox: inconclusive; KB-3-1 tox: 26µM*; ATXN2 expr inh: 32%; KB-V1 MDR tox: inactive

How did CC(C)CC1OC(C)CC2=C1C(=O)OC(C)(C)O2 (centres undefined) do in these assays?
ATXN viability: inactive; HT1080 IDH1KD tx: 4%; HT1080-NT tox: 0%; KB-3-1 tox: inactive; ATXN2 expr inh: -14%; KB-V1 MDR tox: inconclusive

What do the screens show for `Cc1cc(C(=O)Nc2ccccc2-c2nc(CNC(=O)c3ccccc3Cl)c(C)o2)c(C)o1`?
ATXN viability: inactive

Results for COc1ccc(Cn2c(O)c(C=Nc3ccccc3)c3ccccc3c2=O)cc1 ?
ATXN viability: inconclusive; HT1080 IDH1KD tx: 6%; HT1080-NT tox: 7%; KB-3-1 tox: inactive; ATXN2 expr inh: -8%; KB-V1 MDR tox: inactive

Bioassay records from PubChem BioAssay.
